Results from PubChem BioAssay (NCATS).
Records with an inconclusive call do not appear. The source made the active and inactive calls. Calls come from the whole dose curve; as a rule, active = well fitted cell-killing curve with a large enough effect; inconclusive = small, poorly fitted or top-dose-only effect, or effect the other way; inactive = flat fitted curve, though single readings scatter.

Assays:
Assay in all cases: Primary qHTS to identify gynecologic anti-cancer compounds using libraries of approved drugs and bioactive compounds (AID 1345084); note: nearly all actives have a fitted effect of over 55% in size
C33A = details: Gynecologic cancer cell panel viability, ATPlite luminescence, 48 h; series mostly up to 57.5 µM
Procedure, shortened: (§1)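 Cytotoxicity screen measuring ATP content by luciferase luminescence. Each compound is applied at five concentrations for 48 h at 37 C with 5% CO2.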

CAOV3 = details: Gynecologic cancer cell panel viability, ATPlite luminescence, 48 h; series mostly up to 57.5 µM
Procedure, shortened: as §1

CASKI = details: Gynecologic cancer cell panel viability, ATPlite luminescence, 48 h; series mostly up to 57.5 µM
Procedure, shortened: as §1

Es-2 = details: Gynecologic cancer cell panel viability, ATPlite luminescence, 48 h; series mostly up to 57.5 µM
Procedure, shortened: as §1

HeLa = details: Gynecologic cancer cell panel viability, ATPlite luminescence, 48 h; series mostly up to 57.5 µM
Procedure, shortened: as §1

Hek293T = details: Gynecologic cancer cell panel viability, ATPlite luminescence, 48 h, control line for the selectivity index; series mostly up to 57.5 µM
Procedure, shortened: as §1

JEG-3 = details: Gynecologic cancer cell panel viability, ATPlite luminescence, 48 h; series mostly up to 57.5 µM
Procedure, shortened: as §1

OV90 = details: Gynecologic cancer cell panel viability, ATPlite luminescence, 48 h; series mostly up to 57.5 µM
Procedure, shortened: as §1

PA-1 = details: Gynecologic cancer cell panel viability, ATPlite luminescence, 48 h; series mostly up to 57.5 µM
Procedure, shortened: as §1

SKOV3 = details: Gynecologic cancer cell panel viability, ATPlite luminescence, 48 h; series mostly up to 57.5 µM
Procedure, shortened: as §1

Tov-21-G = details: Gynecologic cancer cell panel viability, ATPlite luminescence, 48 h; series mostly up to 57.5 µM
Procedure, shortened: as §1

Tov112D = details: Gynecologic cancer cell panel viability, ATPlite luminescence, 48 h; series mostly up to 57.5 µM
Procedure, shortened: as §1

Measured: Potency

CC1(CO)CC2C(O)C3=C(CC(C)(O)C2C1)C(=O)OC3 (stereo unspecified)
inactive: all assays above

CC[C@H]1OC(=O)[C@H](C)[C@@H](O[C@H]2C[C@@](C)(OC)[C@@H](O)[C@H](C)O2)[C@H](C)[C@@H](O[C@H]2O[C@H](C)C[C@H](N(C)C)[C@H]2O)[C@](C)(O)C[C@@H](C)C(=O)[C@H](C)[C@@H](O)[C@]1(C)O
inactive: all assays above

C=C[C@](C)(O)CC[C@H]1C(C)=CC(=O)[C@H]2C(C)(C)CCC[C@]12C
inactive: all assays above

COc1cc(C(C)C)c(Oc2cnc(N)nc2N)cc1I
inactive: all assays above

C/C=C/C=C/c1cc2c(C=O)c(O)c(CC=C(C)C)cc2o1
inactive: all assays above

O=C([C@@H]1CCCN(c2ccc3[nH]c(C4(n5cc(Cl)cn5)CC4)nc3n2)C1)N1CCCC1
inactive: all assays above

CC1=C(C(=O)Nc2cc(Cl)ccc2Cl)C(c2ccco2)C2=C(CCCC2=O)N1 (stereo unspecified)
inactive: all assays above

O=C(COc1ccc2ccccc2c1Br)Nc1cccnc1
inactive: all assays above

CC1(C)CCCC2(C)C1C(OC(=O)/C=C/C=C/C=O)C=C1COC(=O)C12O (stereo unspecified)
inactive: all assays above

O=C(c1cc(Cc2n[nH]c(=O)c3ccccc23)ccc1F)N1CCCNCC1
inactive: all assays above

COC1=CC(=O)C=C(C)C12Oc1c(Cl)c(OC)cc(OC)c1C2=O (stereo unspecified)
inactive: all assays above

COc1ccccc1OCCNCC(O)CCOc1cccc2[nH]c3ccccc3c12 (stereo unspecified)
inactive: all assays above

CC(C)(C)OC(=O)c1ncn2c1C(C)(C)Nc1ccccc1-2
inactive: all assays above
